Experimental data taken from PubChem BioAssay (NCI).
The panel holds about 83,000 compounds, 20% with a hit somewhere; the sample as a whole holds those more often.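 A percent growth of 40 corresponds to 60% growth inhibition; 0 means no net growth; -100 means all cells died. Active threshold: below 10.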 The source made the active and inactive calls.

Each compound was assayed on NCI-H226 lung (assay: NCI-60 one-dose screen, 48 h (100 = growth as untreated, 0 = no growth, -100 = all killed)). Settings: 10 µM unless noted.

Row | Compound | growth
1 | O=c1ccc(Cn2c(C(F)(F)F)cc3c(Cl)ncnc32)c[nH]1 | 116% (inactive)
2 | O=C1CC(c2ccc(I)cc2)OC2C=Cc3ccccc3C12 (centres undefined) | 90.7% (inactive)
3 | COC(=O)c1c(C(=O)OC)c2ccc3c4ccccc4ccc3n2c1C(=O)OC | 100% (inactive)
4 | O=C(N/N=C/c1occc1Br)c1[nH]c2ccc(Br)cc2c1-c1ccccc1 | -82.5% (active)
5 | Cn1cc(-c2cc(N)n3nc(-c4c[nH]c5ccccc45)cc3n2)c2cc(Br)ccc21 | -11.9% (active)
6 | Cc1ccc2c(c1)/C(=C/C(=O)c1cc3ccccc3oc1=O)C(=O)N2 | 51.8% (inactive)

The compounds below were run on NCI-H322M lung in the same assay as above. Settings: 10 µM unless noted.

Row | Compound | growth
7 | COc1cc(CNC(=O)C[C@H](C)CCC=C(C)C)ccc1OCc1cn(-c2ccc(Br)cc2)nn1 | 99.6% (inactive)
8 | N#CC1=C(c2cccs2)Nc2c(c(-c3ccccc3)nn2-c2ccccc2)C12C(=O)Nc1ccccc12 (centres undefined) | 80.1% (inactive)
9 | N#Cc1c(-c2ccc(F)cc2)nc(SCc2ccc(F)cc2)nc1N1CCNCC1 | 36.1% (inactive)
10 | COc1cc(NC(=O)CSc2nnc(-c3ccc(-c4nc5ccc(Cl)cc5[nH]4)cc3)o2)cc(OC)c1OC | 95.2% (inactive)
11 | CN(C)c1nc(NCCNS(=O)(=O)c2ccc(C(=O)/C=C/c3ccc(C(F)(F)F)cc3)cc2)nc(N2CCOCC2)n1 | 72% (inactive)
12 | COc1cc(CNC(=O)C[C@H](C)CCC=C(C)C)ccc1OCc1cn(-c2ccc(Cl)cc2Cl)nn1 | 95.2% (inactive)
13 | O=C(N=Nc1c(O)[nH]c2ccc(Cl)cc12)c1ccc2nc(-c3ccc(Cl)cc3)[nH]c2c1 | 31.4% (inactive)
14 | CC1=C(C(=O)OCc2ccccc2)C(c2ccc(N(C)C)cc2)n2c(nc3ccccc32)N1 (centres undefined) | 101% (inactive)
15 | Cn1cc(-c2cc(N)n3nc(-c4c[nH]c5ccc(F)cc45)cc3n2)c2cc(Br)cnc21 | 80.1% (inactive)
16 | CCCCC[C@@H]1C/C=C(\C)[C@@H](O)C(C)(C)C(=O)[C@@H](C)/C=C(\C)[C@@H]2C[C@H](O)C[C@](O)(CC(=O)O1)O2 | 82% (inactive)
17 | COc1ccc2c(c1)c(-c1cc(N)n3nc(-c4c[nH]c5ccccc45)cc3n1)cn2C | -53.5% (active)
18 | COc1ccccc1NC(=O)N/N=C/c1c[nH]c2ccccc12 | 49.4% (inactive)
19 | CC[C@]12C=CCN3CC[C@@]4(c5ccc(OC)cc5N(C)[C@H]4[C@@](O)(C(=O)OC)[C@@H]1OC(=O)CCCC[P+](c1ccc(F)cc1)(c1ccc(F)cc1)c1ccc(F)cc1)[C@@H]32 | 52.9% (inactive)
20 | Cc1ccc(Cl)cc1NC(=O)Nc1nc2ccc([N+](=O)[O-])cc2s1 | -6.17% (active)
21 | Nc1nnc(CS(=O)(=O)c2ccccc2)s1 | 94.6% (inactive)
22 | N#CC1=C(c2cccs2)Nc2c(c(-c3ccccc3)nn2-c2ccccc2)C12C(=O)Nc1ccc(Br)cc12 (centres undefined) | 26.9% (inactive)
23 | N#Cc1ccc(C(=O)CSc2nc3c(c(Nc4ccc(S(N)(=O)=O)cc4)n2)CCC3)cc1 | 75.3% (inactive)
24 | Cc1cccc(-c2ccccc2Oc2ccc3nnc(Cl)n3n2)c1 | 99.9% (inactive)
25 | COC(=O)c1cc(C(=O)CBr)n2c1ccc1c3ccccc3ccc12 | 82.8% (inactive)

Row | Compound | growth
26 | O=C(Cn1c(/C=C/c2ccc([N+](=O)[O-])cc2)nc2ccccc2c1=O)Nc1ccccc1 | 67.2% (inactive)
27 | CC(C)C[C@H](NC(=O)CNC(=O)C[C@H]1O[C@@H]2OC3(C)CC[C@H]4[C@H](C)CC[C@@H]([C@H]1C)[C@@]24O3)B(O)O | 54.4% (inactive)
28 | COc1ccccc1/C=C/c1cccc(NC(=S)NCCCCN(C)C)c1 | -87.4% (active)
29 | CCCn1c(NC(=O)c2cccc(C(N)=O)c2)nc2cc(CN3CCCCC3)ccc21 | 92% (inactive)
30 | Fc1cccc(CNc2nc(SCCN3CCOCC3)nc3c2cnn3CC(Cl)c2ccc(Br)cc2)c1 (centres undefined) | 81.7% (inactive)
31 | COc1ccc(NC(=O)Nc2nc3ccc([N+](=O)[O-])cc3s2)cc1 | 13.1% (inactive)
32 | O=C1c2cccc3c(N4CCN(c5ccccc5)CC4)ccc(c23)C(=O)N1c1cccc(-c2nn(-c3ccccc3)cc2-c2nc3ccccc3s2)c1 | 97% (inactive)
33 | Clc1ccccc1Nc1nnc(-c2c[nH]c3ccccc23)o1 | 47.1% (inactive)
34 | Nc1nnc(-c2cncc(Br)c2)c(-c2c[nH]c3ccc(Br)cc23)n1 | 78.2% (inactive)
35 | O=C(CSc1nc2ccccc2c(=O)[nH]1)NNC(=O)c1ccccc1Cl | 116% (inactive)
36 | COc1c2c(c(Br)c3c1C(CCc1ccccc1)N(C)CC3)OCO2 (centres undefined) | 38.5% (inactive)
37 | Cn1cc(-c2cc3nc(-c4c[nH]c5ccccc45)cc(N)n3n2)c2ccccc21 | 19.4% (inactive)
38 | O=C(/C=C1\C(=O)N(Cc2ccccc2)c2ccccc21)c1cc2ccccc2oc1=O | 93.9% (inactive)
39 | O=c1ccc(Cn2c(C(F)(F)F)cc3c(Cl)ncnc32)c[nH]1 | 67.2% (inactive)
40 | O=C1CC(c2ccc(I)cc2)OC2C=Cc3ccccc3C12 (centres undefined) | 103% (inactive)
41 | COC(=O)c1c(C(=O)OC)c2ccc3c4ccccc4ccc3n2c1C(=O)OC | 101% (inactive)
42 | O=C(N/N=C/c1occc1Br)c1[nH]c2ccc(Br)cc2c1-c1ccccc1 | -81.2% (active)
43 | Cn1cc(-c2cc(N)n3nc(-c4c[nH]c5ccccc45)cc3n2)c2cc(Br)ccc21 | -37.2% (active)
44 | Cc1ccc2c(c1)/C(=C/C(=O)c1cc3ccccc3oc1=O)C(=O)N2 | 101% (inactive)
